# Measurements reported in PubChem BioAssay AID819 (Columbia University Molecular Screening Center, 2007).
# The campaign covered roughly 94,000 compounds. About 280 (0.3%) were called active. This excerpt belongs to a sample that is enriched for actives. Values without a mark were called inactive.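 How the source made its calls: active means activation above 40%, about the mean plus 3 SD, also judged a hit on visual image review; inconclusive means activation above 40% but not a hit on visual review; inactive means activation not above 40% and no visual hit.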
# Assay: enhancers of NFkB p65 translocation in HUVEC – imaging, IL-1B stimulus, high-content imaging, primary screen (AID 819);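 further: percent activation is computed from the nuclear over cytoplasmic p65 intensity ratio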
# Conditions: HUVEC IL-1B NFkB p65 nuclear translocation imaging; at 2 µM; stronger effect = higher value
row,Structure (SMILES),activation
1,CCN(CC)C(=O)CSC1c2ccccc2C(=O)N1c1ccccc1 (configuration not stated),16.1%
2,CC(=O)c1ccc(OCCN2CCOCC2)cc1,29.4%
3,Cc1ccc(NC(=O)C(C)c2cccc(C(=O)c3ccccc3)c2)cc1 (configuration not stated),-0.9%
4,O=[N+]([O-])c1ccccc1OCCCCN1CCCCC1,-1.68%
5,O=C(CCc1ccc(S(=O)(=O)NC2CCCCC2)cc1)NCc1ccccc1,1.98%
6,COC(=O)CNC(c1ccccc1Cl)c1cc(Br)ccc1NC(=O)CCN1CCOCC1 (configuration not stated),0.94%
7,O=C(Cc1ccc(S(=O)(=O)N2CCOCC2)s1)NCCC(c1ccccc1)c1ccccc1,7.66%
8,CCOC(=O)NNC(=O)c1ccc(Cl)cc1,-2.19%
9,O=C(c1ccccn1)c1ncc(C(F)(F)F)cc1Cl,-0.58%
10,C/C=C/C(=O)Nc1nnc(C(C)C)s1,11.2%
11,CS(=O)(=O)N(CC(=O)Nc1ccc(F)cc1F)c1cccc([N+](=O)[O-])c1,2.79%
12,CC(Oc1ccc(-c2ccccc2)c(F)c1)c1ccn(S(=O)(=O)c2cccc3ccccc23)n1 (configuration not stated),-9.3%
13,COc1ccccc1NC(=O)[C@H](COCc1ccccc1)NC(=O)OC(C)(C)C,8.44%
14,Nc1c(-c2ccc(F)cc2)cnn1C1CCS(=O)(=O)C1 (configuration not stated),-1.34%
15,CCCC(O)(c1ccc(OC)cc1)C(CN(C)C)c1ccccc1 (configuration not stated),8.96%
16,Cc1ccc2c(c1)N(CC(=O)N(Cc1ccccn1)Cc1ccco1)C(=O)C(C(C)C)O2 (configuration not stated),-18%
17,COc1ccc(NC(=O)CCNC(=O)Cn2ccc3ccccc3c2=O)c(OC)c1,49.9% (active)
18,Cc1ccc(OCC(=O)N/N=C/c2ccncc2)cc1,9.97%
19,COc1cccc(/C=N/NC(=O)C(=O)N2CCCC2)c1,-4.21%

row,Structure (SMILES),activation
1,C/C(=N\NC(=O)c1ccc(C)cc1)C1C(=O)c2ccccc2C1=O,-6.49%
2,Cc1cccc(-c2nc3c(c(SCC(=O)N4CCOCC4)n2)CCCC3)c1,16.6%
3,COc1ccc(C(=O)n2nc(-c3ccc(Cl)cc3)nc2N)cc1OC,41.4% (active)
4,COc1ccccc1C(=O)n1nc(-c2ccccc2)nc1N,13.8%
5,CCOC(=O)CC(=O)CSc1nc(-c2ccccc2)cc(-c2ccc(Cl)cc2)c1C#N,5.19%
6,Cc1nn(C)cc1/C=C1\CCC/C(=C\c2cn(C)nc2C)C1=O,-13.1%
7,CC(C)(C)Cc1nnc(NC(=O)c2cc(-c3ccccc3)nc3ccccc23)s1,41.2% (active)
8,Cc1cc(OC(=O)c2c(Cl)cccc2Cl)nc(C)n1,23%
9,O=C(Nc1ccc(Cl)cc1)OCc1cc(-c2ccccc2)on1,15.4%
10,O=C1c2ccccc2C(=O)c2c1cccc2N1CCN(Cc2ccccc2)CC1,-2.37%
11,CC1=C(C(N)=O)C(c2sccc2C)n2nnnc2N1 (configuration not stated),-11.1%
12,COc1ccc2c(c1OC)C(=O)OC2c1c(O)nc(SC)n(-c2ccccc2)c1=O (configuration not stated),1.27%
13,O=C1C(=O)N(c2ccccc2)c2ccccc21,-1.05%
14,O=C1OC(c2ccc(Cl)cc2)=N/C1=C\c1cccnc1,34.5%
15,COc1ccc(CCN(C(=O)COc2ccccc2)c2nc(-c3ccccc3)cs2)cc1OC,4.5%
16,O=C(COC(=O)c1ccccc1NC(=O)c1ccco1)Nc1ccc2c(c1)OC(F)(F)O2,0.88%
17,CC(C)c1ccc(N2CCN(C(=O)c3ccccc3NC(=O)/C=C(\C(=O)O)c3ccccc3)CC2)cc1,24.1%
18,CCOc1cc(/C=C2/N=C(c3ccc(C(C)(C)C)cc3)OC2=O)cc(Cl)c1OS(C)(=O)=O,15.4%
